The test system of this test is A673/TR/shEF. The experiment in a line: cell viability (LOESS-normalised, relative to median of negative controls) (log2 ratio); higher = more viable cells (less compound effect), active = hit call of the paper (over 3 MAD below the median). To be noted: treatment time: 72 h. A digest of the protocol:
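A673/TR/shEF Ewing sarcoma cells (1,500 per well, 384-well plates) were grown with or without doxycycline to induce EWS-FLI1 shRNA knockdown, starting 24 h before compounds. Library compounds at two or more concentrations, with DMSO controls, were added for three days. Cell viability was read by CellTiter-Glo luminescence on an Envision reader, then LOESS-corrected per plate, divided by the median of negative controls and log2-transformed. Hits were wells at least three median absolute deviations from the median of all screened wells.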

The mark [1] stands for this setting: 0.25 µM, library screen: screen1, EWS-FLI1 expression: high (no doxycycline).
The mark [2] stands for this setting: 0.25 µM, library screen: screen1, EWS-FLI1 expression: low (doxycycline-induced shRNA knockdown).
[3] abbreviates: 2.5 µM, library screen: screen1, EWS-FLI1 expression: high (no doxycycline).
The mark [4] stands for this setting: 2.5 µM, library screen: screen1, EWS-FLI1 expression: low (doxycycline-induced shRNA knockdown).
Setting [5] is: 0.25 µM, library screen: screen2, EWS-FLI1 expression: high (no doxycycline).
Where [6] appears, read: 0.25 µM, library screen: screen2, EWS-FLI1 expression: low (doxycycline-induced shRNA knockdown).
Where [7] appears, read: 2.5 µM, library screen: screen2, EWS-FLI1 expression: high (no doxycycline).
Setting [8] is: 2.5 µM, library screen: screen2, EWS-FLI1 expression: low (doxycycline-induced shRNA knockdown).

The source of these data is the supplement of paper PMC6089552.

Screen size: about 3,200 compounds; about 300 (9.4%) showed activity. The sample holds actives, similar compounds and a random draw of the others, so the mix is not that of the screen.

Turning to `COC(=O)C(O)[C@H]1C(C)(C)[C@@H](OC(C)=O)[C@@H]2CC3=C4CC(=O)O[C@@H](c5ccoc5)[C@]4(C)CCC3[C@@]1(C)C2=O` (stereo partly drawn), the “cell viability (log2)” value is, setting by setting: under setting [1], 0.11 (inactive); under setting [2], 0.119 (inactive); under setting [3], 0.15 (inactive); under setting [4], 0.0885 (inactive).

Regarding `CC(=O)O[C@H]1CC[C@@]2(C)C(=CC[C@H]3[C@@H]4CC[C@H]([C@H](C)CCCC(C)C)[C@@]4(C)CC[C@@H]32)C1`, the “cell viability (log2)” value is 0.0694 (inactive) under setting [1], 0.0487 (inactive) under setting [2], 0.14 (inactive) under setting [3] and 0.0189 (inactive) under setting [4].

For `O=C(O)C1CC(C2CCCCN2)CN2CCCCC12` (stereo not drawn), the “cell viability (log2)” value is 0.039 (inactive) under setting [1], 0.0346 (inactive) under setting [2], 0.146 (inactive) under setting [3] and 0.0208 (inactive) under setting [4].

In the case of `CC(N)=NCCC[C@H](N)C(=O)O`, the “cell viability (log2)” value under setting [5] was 0.0627 (inactive), the “cell viability (log2)” value under setting [6] was 0.0753 (inactive), the “cell viability (log2)” value under setting [7] is -0.0275 (inactive) and the “cell viability (log2)” value under setting [8] was 0.0731 (inactive).

With `COc1ccccc1CNC(=O)CN(c1ccc(Cl)cc1)S(C)(=O)=O`, the “cell viability (log2)” value reads like this: under setting [1], -0.0129 (inactive); under setting [2], 0.0689 (inactive); under setting [3], 0.0751 (inactive); under setting [4], 0.0379 (inactive).

For `C=C1CCC(C2CC(=O)OC2=O)C(=O)CCC2C1CC2(C)C` (stereo not drawn), the “cell viability (log2)” value reads like this: under setting [1], 0.1 (inactive); under setting [2], 0.128 (inactive); under setting [3], 0.0855 (inactive); under setting [4], 0.0593 (inactive).

With `Cc1nnc(SCC(=O)N2c3ccccc3-c3c(ssc3=S)C2(C)C)s1`, the “cell viability (log2)” value was 0.0582 (inactive) under setting [1], 0.0648 (inactive) under setting [2], 0.115 (inactive) under setting [3] and 0.255 (inactive) under setting [4].

Regarding `CC(C)=CCC/C(C)=C/C=C/C(C)=C/C=C/C(C)=C/C=C/C=C(C)/C=C/C=C(C)/C=C/C=C(\C)CCC=C(C)C`, the “cell viability (log2)” value by setting is: under setting [1], 0.149 (inactive); under setting [2], 0.105 (inactive); under setting [3], 0.156 (inactive); under setting [4], 0.123 (inactive).

As for `CC(=O)O[C@@H]1CC2C(C)(C)C=CC(=O)[C@]2(C)C2CC[C@@]3(C)[C@H](c4ccoc4)OC(=O)C4OC43[C@@]21C` (stereo partly drawn), the “cell viability (log2)” value was 0.059 (inactive) under setting [1], 0.0804 (inactive) under setting [2], 0.118 (inactive) under setting [3] and 0.149 (inactive) under setting [4].

For the compound `NC1(C(=O)O)CC1`, the “cell viability (log2)” value under setting [1] was 0.064 (inactive); the “cell viability (log2)” value under setting [2] is 0.0956 (inactive); the “cell viability (log2)” value under setting [5] is -0.141 (active); the “cell viability (log2)” value under setting [6] was -0.0707 (active); the “cell viability (log2)” value under setting [3] was 0.122 (inactive); the “cell viability (log2)” value under setting [4] is 0.0925 (inactive). Besides, the “cell viability (log2)” value was 0.123 (inactive) under setting [7] and 0.0434 (inactive) under setting [8].

Consider `NC1(C(=O)O)CCCCC1`, for which the “cell viability (log2)” value was 0.0492 (inactive) under setting [5], 0.114 (inactive) under setting [6], -0.0212 (inactive) under setting [7] and 0.0608 (inactive) under setting [8].

Turning to `NC1(C(=O)O)CCCC1`, the “cell viability (log2)” value is 0.102 (inactive) under setting [1], 0.137 (inactive) under setting [2], 0.134 (inactive) under setting [3] and 0.192 (inactive) under setting [4].

Regarding `CN(C)C(=O)/C(=C\c1cccc(Br)c1)NC(=O)c1ccccc1`, the “cell viability (log2)” value is 0.0622 (inactive) under setting [1], 0.0915 (inactive) under setting [2], 0.179 (inactive) under setting [3] and 0.181 (inactive) under setting [4].

Turning to `O=C(O)c1cc2c(Cl)cc(Cl)cc2[nH]1`, the “cell viability (log2)” value under setting [1] was 0.105 (inactive), the “cell viability (log2)” value under setting [2] is 0.0244 (inactive), the “cell viability (log2)” value under setting [3] is 0.0763 (inactive) and the “cell viability (log2)” value under setting [4] was 0.0336 (inactive).

Consider `NCC1OC(OC2C(N)CC(N)C(OC3OC(CO)C(O)C(N)C3O)C2O)C(N)C(O)C1O` (stereo not drawn), for which the “cell viability (log2)” value runs as follows: under setting [1], 0.0483 (inactive); under setting [2], 0.0336 (inactive); under setting [3], 0.164 (inactive); under setting [4], 0.0237 (inactive).

On to `COc1cc([S+](C)[O-])ccc1-c1nc2ncccc2[nH]1` (stereo not drawn), for which the “cell viability (log2)” value under setting [1] was 0.101 (inactive), the “cell viability (log2)” value under setting [2] is 0.00949 (inactive), the “cell viability (log2)” value under setting [3] is 0.131 (inactive) and the “cell viability (log2)” value under setting [4] is 0.0599 (inactive).

In the case of `C[S+]([O-])c1ccc(-c2nc(-c3ccc(F)cc3)c(-c3ccncc3)[nH]2)cc1` (stereo not drawn), the “cell viability (log2)” value (0.025 µM, library screen: screen1, EWS-FLI1 expression: high (no doxycycline)) was 0.29; the “cell viability (log2)” value (0.025 µM, library screen: screen1, EWS-FLI1 expression: low (doxycycline-induced shRNA knockdown)) was 0.136 (inactive); the “cell viability (log2)” value under setting [1] was 0.263 (inactive); the “cell viability (log2)” value under setting [2] is 0.121 (inactive); the “cell viability (log2)” value under setting [3] was -0.235 (active); the “cell viability (log2)” value under setting [4] was 0.238 (inactive). In addition, the “cell viability (log2)” value by setting is: (25 µM, library screen: screen1, EWS-FLI1 expression: high (no doxycycline)) -0.108 (active); (25 µM, library screen: screen1, EWS-FLI1 expression: low (doxycycline-induced shRNA knockdown)) 0.274 (inactive).

Regarding `C/C1=C\CC(C)(C)/C=C\CC2(C)OC2CC1` (stereo not drawn), the “cell viability (log2)” value runs as follows: under setting [1], 0.0693 (inactive); under setting [2], 0.00465 (inactive); under setting [3], 0.118 (inactive); under setting [4], 0.162 (inactive).

In the case of `CC(C)CCC[C@@H](C)[C@H]1CC[C@H]2C3=CC[C@H]4C[C@@H](O)CC[C@]4(C)[C@H]3CC[C@]12C`, the “cell viability (log2)” value under setting [1] is -0.0717 (inactive), the “cell viability (log2)” value under setting [2] is -0.021 (inactive), the “cell viability (log2)” value under setting [3] was 0.0758 (inactive) and the “cell viability (log2)” value under setting [4] is 0.0695 (inactive).

Consider `C[C@H]1COC2=C1C(=O)C(=O)c1c2ccc2c1CCCC2(C)C`, for which the “cell viability (log2)” value reads like this: (0.103 µM, library screen: screen3, EWS-FLI1 expression: high (no doxycycline)) 0.0338 (inactive); (0.103 µM, library screen: screen3, EWS-FLI1 expression: low (doxycycline-induced shRNA knockdown)) 0.0754 (inactive); (0.308 µM, library screen: screen3, EWS-FLI1 expression: high (no doxycycline)) 0.0526 (inactive); (0.308 µM, library screen: screen3, EWS-FLI1 expression: low (doxycycline-induced shRNA knockdown)) 0.0683 (inactive); (0.926 µM, library screen: screen3, EWS-FLI1 expression: high (no doxycycline)) 0.0196 (inactive); (0.926 µM, library screen: screen3, EWS-FLI1 expression: low (doxycycline-induced shRNA knockdown)) 0.0264 (inactive). The “cell viability (log2)” value is, setting by setting: (2.8 µM, library screen: screen3, EWS-FLI1 expression: high (no doxycycline)) -0.0315 (inactive); (2.8 µM, library screen: screen3, EWS-FLI1 expression: low (doxycycline-induced shRNA knockdown)) -0.0274 (inactive); (8.3 µM, library screen: screen3, EWS-FLI1 expression: high (no doxycycline)) 0.0932 (inactive); (8.3 µM, library screen: screen3, EWS-FLI1 expression: low (doxycycline-induced shRNA knockdown)) -0.035 (inactive); (25 µM, library screen: screen3, EWS-FLI1 expression: high (no doxycycline)) -0.196 (active); (25 µM, library screen: screen3, EWS-FLI1 expression: low (doxycycline-induced shRNA knockdown)) -0.308 (active).

Take `CCN1CCC[C@H]1CNC(=O)c1c(OC)ccc(I)c1O`: the “cell viability (log2)” value by setting is: under setting [5], 0.251 (inactive); under setting [6], 0.174 (inactive); under setting [7], 0.0364 (inactive); under setting [8], 0.15 (inactive).

`Cc1ccsc1C=C1SC(=S)N(CC(=O)O)C1=O`: the “cell viability (log2)” value runs as follows: under setting [1], 0.0973 (inactive); under setting [2], 0.0799 (inactive); under setting [3], 0.133 (inactive); under setting [4], 0.152 (inactive).

Take `C=CCN1C(=O)/C(=C2\SC(=S)N(c3c(C)n(C)n(-c4ccccc4)c3=O)C2=O)c2ccccc21`: the “cell viability (log2)” value was -0.0187 (inactive) under setting [1], -0.00404 (inactive) under setting [2], 0.0713 (inactive) under setting [3] and -0.0309 (inactive) under setting [4].
